Activity calls are given as the source filed them. The calls were made as follows: active = hit-call score of the fitted dose curve at least 0.9, where 1 is the maximum; inactive = score below 0.9.
assay: ATG_TAL_CIS: Attagene CIS-FACTORIAL HepG2 Assay for human TAL Basal Promoter (AID 2282966); conditions: HepG2 Attagene cis-factorial TAL promoter reporter; actives raise or lower the signal
Description: ATG_CIS is a cell-based, multiplexed-readout assay that uses HepG2, a human liver cell line, with measurements taken at 24 hours after chemical dosing in a 24-well plate.ATG_TAL_CIS is one of 52 assay component(s) measured or calculated from the ATG_CIS assay. It is designed to make measurements of mRNA induction, a form of inducible reporter, as detected with fluorescence intensity signals by Reverse transcription polymerase chain reaction (RT-PCR) and Capillary electrophoresis technology.Data from the assay component ATG_TAL_CIS was analyzed into 1 assay endpoint. This assay endpoint, ATG_TAL_CIS, was analyzed with bidirectional fitting relative to DMSO as the negative control and baseline of activity. Using a type of inducible reporter, measures of mRNA for gain or loss-of-signal activity can be used to understand the background control at the transcription factor-level as they relate to the gene . Furthermore, this assay endpoint can be referred to as a secondary readout, because this assay has produced multiple assay endpoints where this one serves a background control function. To generalize the intended target to other relatable targets, this assay endpoint is annotated to the background measurement intended target family, where the subfamily is internal marker.
Human liver HepG2 cells are transiently transfected with multiple reporter transcription units (MRTUs) in 6-well plates using FuGene 6 reagent (Roche; 3 ml FuGene/1 mg DNA). The MRTU constructs are regulated by a cis-regulating element (promoter). […] A major difference between the CIS and TRANS system is that in CIS activities of endogenous TFs are measured, whereas the TRANS assay evaluates changes in activities of exogenous, chimeric NR-Gal4 proteins. […] At the end of 24 hour incubation, total RNA was isolated using TriZol reagent (Invitrogen). The isolated RNA is then reverse-transcribed using oligo(dT) primer and Mo-MLV reverse transcriptase (Invitrogen) with DNAse I (Ambion) treatment for 30 min. The one-tenth of the produced cDNA was amplified by PCR using Taq DNA polymerase (Invitrogen) and two reporter sequence-specific primers. The PCR products were fluorescently labeled by primer extension with 6-arboxyfluorescein (6-FAM) 5'-labeled reporter sequence-specific primer (2 min at 95 C, 20 s at 68 C and 10 min at 72 C) and these products were digested with 5U of HpaI (New England Biolabs) for 2h at 37 C. The fragments were purified using Qiaquick PCR columns (Qiagen), analyzed on an ABI 3130xL genetic analyzer (Applied Biosystems) with peak positions identified by using a set of X-rhodamine (ROX)-labeled MapMarker1000 molecular weight standards (BioVentures). The raw capillary electrophoresis data was processed using Attagraph software (Attagene).

Row | Compound | outcome | AC50
1 | O=C(O)C1(c2ccc3c(c2)OC[C@H](Cc2ccc(-c4ccccc4)cc2)[C@H]3O)CCCC1 | inactive | 
2 | C=C(C)C(=O)OCCCCOC(=O)C(=C)C | inactive | 
3 | CCOP(=S)(OCC)OP(=S)(OCC)OCC | inactive | 
4 | CCCCOC(C)=O | inactive | 
5 | ClCCCCl | inactive | 
6 | O=[N+]([O-])c1cc([As](=O)(O)O)ccc1O | inactive | 
7 | Cc1ccccc1OP(=O)(Oc1ccccc1)Oc1ccccc1 | inactive | 
8 | COC(F)(C(F)(F)C(F)(F)F)C(F)(C(F)(F)F)C(F)(F)F (stereo not given) | inactive | 
9 | O=C(Nc1ccc(Br)cc1)c1cc(Br)cc(Br)c1O | inactive | 
10 | CC(c1ccccc1)(c1ccc(O)cc1)c1ccc(O)cc1 | inactive | 
11 | CC(F)(F)CC(F)(F)F | inactive | 
12 | CCOC(=O)C(SP(=S)(OC)OC)c1ccccc1 (stereo not given) | inactive | 
13 | CCCSP(=S)(OCC)Oc1ccc(SC)cc1 (stereo not given) | inactive | 
14 | CN(C1CCCCC1)C1CCCCC1 | inactive | 
15 | CC(O)(CS(=O)(=O)c1ccc(F)cc1)C(=O)Nc1ccc(C#N)c(C(F)(F)F)c1 (stereo not given) | inactive | 
16 | Cc1cc(C(F)(C(F)(F)F)C(F)(F)F)ccc1NC(=O)c1cccc(I)c1C(=O)NC(C)(C)CS(C)(=O)=O | inactive | 
17 | Clc1cccc(Cl)c1Cl | inactive | 
18 | Cc1ccc(OP(=O)(Oc2ccc(C)cc2C)Oc2ccc(C)cc2C)c(C)c1 | inactive | 
19 | BrCc1ccc(Br)cc1 | inactive | 
20 | O=c1nc(O)n(Cl)c(=O)n1Cl | inactive | 

Row | Compound | outcome | AC50
21 | C#CCOC(=O)/C=C(C)/C=C/CC(C)CCCC(C)C (stereo not given) | inactive | 
22 | O=C=Nc1ccc(Cl)cc1 | inactive | 
23 | CCCCCCCCCCCCBr | inactive | 
24 | CCOC(=O)c1ccccc1S(=O)(=O)NC(=O)Nc1nc(Cl)cc(OC)n1 | inactive | 
25 | Oc1cc(Cl)c(Cl)cc1Cl | inactive | 
26 | O=c1[nH]c2ccccc2n1C1CCN(CCCC(c2ccc(F)cc2)c2ccc(F)cc2)CC1 | inactive | 
27 | OC(c1ccc(Cl)cc1)(c1ccc(Cl)cc1)c1cccnc1 | inactive | 
28 | COCCl | inactive | 
29 | C[C@@H]1O[C@@H](O[C@H]2C[C@@H](O)[C@]3(CO)[C@H]4[C@H](O)C[C@]5(C)[C@@H](C6=CC(=O)OC6)CC[C@]5(O)[C@@H]4CC[C@]3(O)C2)[C@H](O)[C@H](O)[C@H]1O |  | 0.165 µM (active)
30 | O=C1C[C@@H]2OCC=C3CN4CC[C@]56c7ccccc7N1[C@H]5[C@H]2[C@H]3C[C@H]46 | inactive | 
31 | CCCCCCCCCCCCCCC(Br)C(=O)O (stereo not given) |  | 129 µM (active)
32 | CCC[CH2][Sn]([Cl])([Cl])[CH2]CCC | inactive | 
33 | CC1(C)[C@H](/C=C2\CCSC2=O)[C@@H]1C(=O)OCc1coc(Cc2ccccc2)c1 | inactive | 
34 | CCCCOP(=O)(CCCC)OCCCC | inactive | 
35 | CC(C)(COCC1CO1)COCC1CO1 (stereo not given) | inactive | 
36 | O=[N+]([O-])c1cccc2ccccc12 | inactive | 
37 | CC1CC(=O)O1 (stereo not given) | inactive | 
38 | NNCCO | inactive | 
39 | OCCCCO | inactive | 
40 | O=S(=O)(c1ccc(Cl)cc1)c1cc(Cl)c(Cl)cc1Cl | inactive | 

From PubChem BioAssay (EPA / NIEHS)
